About 79,000 compounds went through this panel and 15% of them were active in at least one assay; those are over-represented in the sample as a whole. Rule as the data show it: active = growth inhibition above about 70%; inactive = the rest.
Assays:
[1] = NCI Yeast Anticancer Drug Screen. Data for the rad50 strain (AID 155);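 also: 0% = growth of vehicle-only cultures of the same strain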; details: S. cerevisiae rad50 strain growth inhibition; at 50.0 µM; active compounds read high
Method in brief: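 Yeast carrying a defined DNA repair defect were exposed to test compounds, and growth was compared with vehicle-treated controls to give percent inhibition.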

[2] = NCI Yeast Anticancer Drug Screen. Data for the mec2-1 strain (AID 157); details: S. cerevisiae mec2-1 strain, at 50.0 µM, active compounds read high
Method in brief: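 Strain: mec2-1 (DNA repair/cell cycle alteration). Compound exposure, then growth measured; inhibition expressed relative to vehicle.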

[3] = NCI Yeast Anticancer Drug Screen. Data for the sgs1 mgt1 strain (AID 161);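 also: 0% = growth of cultures given vehicle only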; details: S. cerevisiae sgs1 mgt1 strain, at 50.0 µM, active compounds read high
Method in brief: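 Mutant yeast exposed to compound; growth scored against vehicle-only wells.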

[4] = NCI Yeast Anticancer Drug Screen. Data for the cln2 rad14 strain (AID 165);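 also: 0% = growth equal to vehicle treated cultures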; details: S. cerevisiae cln2 rad14 strain, at 50.0 µM, active compounds read high
Method in brief: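 Compounds are applied to the cln2 rad14 yeast strain, and growth is then compared with that of vehicle-treated cultures to give inhibition.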

[5] = NCI Yeast Anticancer Drug Screen. Data for the bub3 strain (AID 167); details: S. cerevisiae bub3 mutant strain, at 50.0 µM, active compounds read high
Method in brief: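 Compounds were applied to a genetically altered yeast strain carrying a cell-cycle control defect. Growth inhibition was scored against vehicle-treated controls.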

[6] = NCI Yeast Anticancer Drug Screen. Data for the mlh1 rad18 strain (AID 175); details: S. cerevisiae mlh1 rad18 strain growth inhibition; at 50.0 µM; active compounds read high
Method in brief: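 Read-out is yeast growth inhibition, calculated against vehicle-only controls. The compound was applied to a strain engineered with DNA damage repair alterations.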

Measured: growth inhibition

CCCc1cc(=O)oc2c3c(cc(OC(C)C)c12)O[C@H](C)[C@H](C)[C@@H]3O
inactive: [1] 3.55% | [2] 0.15% | [3] -10.8% | [4] -1.45% | [5] -7.6% | [6] 18.8%

COC(=O)NN=C1C(C)(C)C(=O)C1(C)C
inactive: [1] -20.7% | [2] -21.8% | [3] -25.4% | [4] 6.05% | [5] -29.4% | [6] -20.1%

CS(=O)(=O)OC1CCCSc2ccccc21 (stereo not given)
inactive: [1] 8.8% | [2] 2% | [3] -14.4% | [4] -8.2% | [5] 16.7% | [6] -25.4%

CCOC(=O)c1c2c(c(-c3ccccc3)n1C)C(=O)C(C)=C(C)C2=O
inactive: [1] -10.8% | [2] -2.4% | [3] -10.2% | [4] -28.9% | [5] 1.05% | [6] -6.65%

O=c1[nH]c(-c2ccccc2)nc2cc([N+](=O)[O-])c(/C(Cl)=C/c3ccccc3)cc12
inactive: [1] 28.8% | [2] 14.4% | [3] 13.8% | [4] 12.1% | [5] -1% | [6] 33.8%

C/C=C(\Cl)C=O
inactive: [1] 12.4% | [2] 5% | [3] -22.9% | [4] -9.7% | [5] 3.5% | [6] 11.2%

Cc1cc(Oc2cnc(=O)[nH]c2)cs1
inactive: [1] 27.1% | [2] 22.4% | [3] 19.9% | [4] 1.7% | [5] 12% | [6] 10.9%

COc1cc(OC)c2c3c(OC)cc(OC)c4c(=O)c(O)c(C[C@@H](C)O)c(c5c(C[C@@H](C)O)c(O)c(=O)c1c25)c43
inactive: [1] 66.8% | [2] 46.4% | [3] 37% | [4] -4.45% | [5] 34.4% | [6] 54.9%

CC1(C)CC(=O)C2=C(C1)NC(SSC1=C(C#N)C(c3ccc(F)cc3)C3=C(CC(C)(C)CC3=O)N1)=C(C#N)C2c1ccc(F)cc1 (stereo not given)
inactive: [1] -22.4% | [2] -12.8% | [3] -12.4% | [4] 55.5% | [5] -26.2% | [6] -25.8%

C=CC(=O)OCCC#N
inactive: [1] 9% | [2] 18.8% | [3] 1.3% | [4] 2.8% | [5] 15.1% | [6] 5.45%

CC(=O)c1cc2c(cc1C)C(C(C)C)CCC2(C)C (stereo not given)
inactive: [1] 3.75% | [2] -14.6% | [3] 6.55% | [4] -18.8% | [5] 41.7% | [6] 6.85%

CC(C)NC(=O)c1ccccc1-[s+]1c2ccccc2c(=O)n1C(C)C (stereo not given)
inactive: [1] 22% | [2] 1.15% | [3] -11.7% | [4] 3.9% | [5] -2.95% | [6] 9.3%

O=C1C=C(C2=CC(=O)C(=O)c3ccccc32)c2ccccc2C1=O
inactive: [1] 27.5% | [2] 9.45% | [3] 6.55% | [4] -5% | [5] 53.1% | [6] 35.2%

CN(C)CCCN=C(N)N
inactive: [1] 1.25% | [2] -20.9% | [3] -23.9% | [4] 20.4% | [5] -57.5% | [6] -4.1%

NC(=O)C(N)C(N)=NCc1ccccc1 (stereo not given)
inactive: [1] 10% | [2] 1.35% | [3] 4.15% | [4] -7.25% | [5] -2.3% | [6] 13.5%

Cc1nn(C)c(=O)c(N)c1-c1cc(-c2ccc(Cl)cc2)n[nH]1
inactive: [1] 13.9% | [2] 4.45% | [3] 19.9% | [4] 20.1% | [5] 18.1% | [6] 13.9%

O=C(c1ccccc1)C(O)(Cc1ccccc1)c1ccccc1 (stereo not given)
inactive: [1] 1.9% | [2] 17.2% | [3] 20.8% | [4] 22.8% | [5] 14.4% | [6] 12%

CCOC(=O)c1c(C(C)=O)cnc2c(C#N)cnn12
inactive: [1] -1.15% | [2] -1.55% | [3] -4.95% | [4] 41% | [5] 0.6% | [6] -10.9%

O=[N+]([O-])c1cccc(CC(=S)N2CCOCC2)c1
inactive: [1] 14.4% | [2] -3.8% | [3] -8.9% | [4] -39.8% | [5] -2.3% | [6] 6.6%

COc1cc(-c2ccc([NH2+][B-](F)(F)F)c(OC)c2)ccc1[NH2+][B-](F)(F)F
inactive: [1] 21.7% | [2] -2.05% | [3] 37.3% | [4] 29.1% | [5] 9.1% | [6] 18.9%

C/C(CC(=O)Nc1ccc(NC(=O)/C(C)=N/NS(=O)(=O)c2ccc(C)cc2)cc1)=N\NS(=O)(=O)c1ccc(C)cc1
inactive: [1] 16.2% | [2] 2.95% | [3] -12.8% | [4] -6.35% | [5] -0.9% | [6] 27.1%

OCCCSc1ccccc1SCCCO
inactive: [1] -1.4% | [2] -2.45% | [3] 3.5% | [4] -1.7% | [5] 3.75% | [6] 5.1%

CCC(C)(C)c1ccc(OCCCCNC(=O)c2ccc3ccccc3c2O)c(C(C)(C)CC)c1
inactive: [1] -7.65% | [2] 2.05% | [3] -14.2% | [4] -37.1% | [5] -18.2% | [6] 3.15%

Clc1ccc(-c2nnc(-c3cccc4ccccc34)o2)cc1Cl
inactive: [1] 10.1% | [2] -32.3% | [3] -29.5% | [4] 54% | [5] -47.9% | [6] -15%

CCCCCCCCCCCCCCCC(=O)N=C(C(N)=O)C(N)=O
inactive: [1] 4.25% | [2] -35% | [3] -14.7% | [4] -54% | [5] -22.6% | [6] -19.9%

OC1CCCSC1 (stereo not given)
inactive: [1] 18.1% | [2] -15.9% | [3] 12.8% | [4] 4.75% | [5] 16.6% | [6] 27.9%

CC(C)c1cccc(C(C)C)c1NC(=O)C(=O)C1SC(=S)NC1=O (stereo not given)
inactive: [1] -23.6% | [2] -13.1% | [3] -18.9% | [4] 8.75% | [5] -11.3% | [6] -29.6%

CC1OC(n2cc(Cl)c(=O)[nH]c2=O)C=C(OC(=O)c2ccccc2)C1=O (stereo not given)
inactive: [1] -18.6% | [2] -27.4% | [3] -24.9% | [4] -16.8% | [5] -22.4% | [6] -28.9%

Cn1nc(-c2ccccc2)c(C(=O)/C=C/c2ccccc2)c(N2CCCC2)c1=O
inactive: [1] -22.1% | [2] -11.2% | [3] 3.2% | [4] -4.15% | [5] -21.1% | [6] -19.2%

Cc1ccccc1N=Cc1ccc(N(CCC#N)S(=O)(=O)c2ccccc2)cc1
inactive: [1] 11.7% | [2] -8.3% | [3] 19.9% | [4] 18.7% | [5] 0.95% | [6] 15%

O=C(O)CCCCC(=O)c1ccccc1
inactive: [1] 30.6% | [2] 12.2% | [3] 21% | [4] -0.25% | [5] 26.6% | [6] 24.9%

Cc1ccc(NC(=O)NC23CC4CC(CC(F)(C4)C2)C3)cc1
inactive: [1] 20.1% | [2] 4.45% | [3] -34% | [4] 0.25% | [5] -3.65% | [6] -12.3%

O=C(O)c1c(Br)c(Br)c(Br)c(Br)c1C1c2ccc(O)cc2Oc2cc(O)ccc21
inactive: [1] 20.4% | [2] 25% | [3] 35% | [4] -7.75% | [5] -2.6% | [6] 26.6%

Nc1nc2c(c(=O)[nH]1)CN(CCCN1CCOCC1)CN2
inactive: [1] -36.2% | [2] -26.1% | [3] -19.1% | [4] 68% | [5] -30% | [6] 0%

CCCN(CCC)S(=O)(=O)c1ccc(NC(=O)Oc2cc(C)ccc2C(C)C)cc1
inactive: [1] 32.5% | [2] 1.75% | [3] 24.2% | [4] 21.5% | [5] -5.25% | [6] 14.8%

Nc1c(C(=O)Nc2ccc(S(N)(=O)=O)cc2)[n+]([O-])c2ccccc2[n+]1[O-]
inactive: [1] -7.9% | [2] -9.8% | [3] 0.5% | [4] 1% | [5] -9.95% | [6] -6.45%

COc1ccc2[nH]c3c4c(c(C)cc3c2c1)OC(C)(C)C=C4
inactive: [1] 16.2% | [2] -5.75% | [3] -4.05% | [4] -43.3% | [5] -16.6% | [6] -6.15%

O=C1COc2cc(O)cc(O)c21
inactive: [1] 9.8% | [2] 3.7% | [3] 7.85% | [4] 3.9% | [5] 19.5% | [6] 7.75%

CN(CCO)c1cnn(CCO)c(=O)c1Cl
inactive: [1] -14.9% | [2] -8.25% | [3] -17.6% | [4] -6.15% | [5] 8.2% | [6] -7.45%

CC(=O)OC1c2ccccc2Cc2ccccc21
inactive: [1] 21.5% | [2] 26.3% | [3] 4.1% | [4] 16.6% | [5] 19.1% | [6] 13.1%
